Plk1 PBD FP – Plk1 (human) PBD binding inhibition | Plk1 PBD phosphopeptide binding, fluorescence polarization | inhibition, %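 (tested at about 20 µM)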 | 97,000 compounds, 0.13% hits; in the data active = inhibition above about 34%, passing the limit was not always enough
PLK1 kinase inh – blocks human PLK1 kinase activity; inhibition, % at 10 µM; 97,000 compounds, 0.53% hits; AID 619; recombinant PLK1 kinase, TR-FRET peptide phosphorylation;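 active = inhibition of 50% or more in the single-concentration screen; inactive = inhibition below 50%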;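 note: 0% = DMSO max control and 100% = H-89 dihydrochloride min control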
ERa coact pot – enhances coactivator binding to human estrogen receptor alpha; coactivator binding (% of control), % at 25.6 µM; TR-FRET ERalpha-LBD/SRC-Cy5 coactivator binding, 2 h; 100 = basal binding, no effect; 86,000 compounds, 1.3% hits; AID 639; in the data active = activity above about 200%;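 note: binding measured in presence of low estradiol as agonist stimulus; 0% = peptide alone without receptor and 100% = receptor with peptide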
Smad3 inh – Smad3 (human) transcription factor binding inhibition; TR-FRET Smad3/Dy647-FoxH1 peptide binding, europium anti-His; inhibition, % at 25 µM; P84022; 88,000 compounds, 0.29% hits;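 active = compounds that reduce the energy-transfer binding signal between the protein and its labelled peptide by more than half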;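 note: 0% = Smad3 plus labelled peptide maximal FRET and 100% = peptide-only background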
Target sequence (P84022 whole entry, looked up): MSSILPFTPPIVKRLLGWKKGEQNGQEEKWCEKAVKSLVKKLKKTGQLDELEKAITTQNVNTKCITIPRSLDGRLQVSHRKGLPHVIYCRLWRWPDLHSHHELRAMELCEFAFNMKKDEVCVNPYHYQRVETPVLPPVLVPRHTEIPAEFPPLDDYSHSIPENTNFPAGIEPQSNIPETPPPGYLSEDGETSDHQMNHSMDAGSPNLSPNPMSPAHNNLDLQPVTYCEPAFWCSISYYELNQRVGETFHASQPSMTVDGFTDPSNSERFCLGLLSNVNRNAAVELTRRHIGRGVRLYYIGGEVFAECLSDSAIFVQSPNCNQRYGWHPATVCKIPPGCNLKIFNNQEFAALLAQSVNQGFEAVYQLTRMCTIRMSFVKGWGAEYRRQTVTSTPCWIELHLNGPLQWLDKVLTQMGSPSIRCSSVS
ERb coact inh – ER-beta (human) coactivator binding inhibition. 86,000 compounds, 1.3% hits. Q92731. inhibition, % at 25.6 µM. TR-FRET ER-beta LBD / SRC1-Cy5 peptide binding; receptor agonist-loaded with 1 µM estradiol;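 active = compounds whose percent inhibition of the receptor-coactivator binding signal exceeds about 50% in the single-dose screen, limit read from the data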;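 note: 0% = receptor plus peptide wells without compound and 100% = peptide-only wells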
ERa SRC1 inh – ER-alpha (human) coactivator binding inhibition | TR-FRET ER-alpha LBD / SRC-1 peptide, estradiol-bound | P03372 | 86,000 compounds, 1.7% hits | inhibition, % at 25.6 µM; in the data active = inhibition above about 50%;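 note: 0% = receptor plus peptide control and 100% = peptide only without receptor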
Numbers without * were called inactive; x = no result shown; [ ] = another dose, or the depositor's remark. This is a sample that favours compounds with a hit; in the whole collection about 3.3% have one here.

SMILES	Plk1 PBD FP	PLK1 kinase inh	ERa coact pot	Smad3 inh	ERb coact inh	ERa SRC1 inh
CC1(C)S[C@H]2[C@H](NC(=O)Cc3ccccc3)C(=O)N2[C@@H]1C(=O)O	x	x	x	-0.8	x	x
Fc1ccc(CSc2ncnc3c2oc2ccccc23)cc1	x	x	192.4	24.3	56.1*[fluorescence artefact?]	44.2
O=C(Cc1cccs1)Nc1nncs1	-15.1	-3.4	64.1	10.4	56.0*	38.8
CN1Cc2cc(C(=O)c3cc(Cl)cc(CSc4ncccn4)c3O)cnc2NC1=O	2.9	-6.2	122.7	-11.9	20.8	55.9*
CCSc1ncnc2c1oc1ccccc12	5.9	-4.8	105.7	11.2	-3.4	-2.9
CCCn1c(=O)c(C(=O)Nc2nnc(CC)s2)c(O)c2ccccc21	x	x	78.0	52.7*[fluorescence artefact?]	6.5	9.2
O=S(=O)(c1cccc(-c2cn3cccnc3n2)c1)N1CCOCC1	x	x	88.1	-13.2	-6.1	-14.2
Cc1ccccc1-n1nc2c(c1NC(=O)c1ccc(Br)o1)CSC2	-3.6	-11.6	207.2*[fluorescence artefact?]	-0.1	41.7	19.8
CCCCCc1nnc(NC(=O)Cc2cccs2)s1	5.0	-2.9	20.2	1.6	82.0*	94.2*[fluorescence artefact?]
O=C(COC(=O)c1cccs1)NCc1ccco1	x	x	77.1	4.8	53.0*	53.2*[fluorescence artefact?]
O=C(Cc1cccs1)Nc1nnc(Cc2ccccc2)s1	-7.7	-20.7	35.9	-9.4	91.3*	96.3*[fluorescence artefact?]
Cc1ccc(C(=O)CSc2nnc(-c3ccccc3)o2)cc1	-8.9	-21.0	116.7	5.3	4.2	2.1
O=C1NN(c2ccccc2)C(=O)/C1=C\c1cccc(OC(=O)c2cccs2)c1	-7.6	-15.8	116.7	22.4	8.5	36.6
O=C1NN(c2ccc(Cl)c(Cl)c2)C(=O)/C1=C/c1cccc(OC(=O)c2cccs2)c1	4.8	-6.2	66.1	1.0	27.8	51.1*
O=C(CSc1nnc(-c2cccnc2)o1)c1cc2ccccc2oc1=O	-10.2	-16.8	220.7*	-19.3	3.0	-3.8
Cc1cc(=Nc2ccc3c(c2)c(N)cc(C)[n+]3C)nc(N)n1C	x	x	x	-0.7	x	x
CCc1ccc(Nc2nc(N)nc(CSc3nnnn3-c3ccccc3)n2)cc1	-19.5	-10.6	312.1*	20.2	41.3	40.7
CCOC(=O)c1sc(NC(=O)CSc2nc(-c3ccco3)cc(C(F)(F)F)n2)c(C(=O)OC(C)C)c1C	-5.1	-11.1	91.8	-4.8	-6.6	-8.9
Cc1cc(C)nc(NC2=NCC(=O)N2c2cc(Cl)cc(Cl)c2)n1	-3.1	-4.0	474.1*[fluorescence artefact?]	20.5	-1.7	-36.2
COc1cc(-c2nnc(-c3ccc(N4CCOCC4)cc3)o2)cc(OC)c1OC	9.6	-13.6	108.7	14.9	-5.9	0.1
Cc1cc([N+](=O)[O-])c(C)c(Br)c1C	x	x	x	-4.9	x	x
COc1cccc(C2CC(=O)NC(SC)=C2C#N)c1 (stereo not given)	-1.4	68.6*	95.2	-2.1	24.9	10.0
COCCNC(=O)c1c(N)n(/N=C/c2cccs2)c2nc3ccccc3nc12	-24.6	-6.0	30.0	6.8	49.5	67.7*
COCc1cc(C)nc(SCC(=O)Nc2ccc(C)c(C)c2)c1C#N	x	x	207.8*[fluorescence artefact?]	9.4	2.6	-6.8
O=C1CSC2=NCN(c3ccc4c(c3)OCO4)CN12	-9.4	-6.9	123.8	-2.4	3.0	3.9
SMILES	Plk1 PBD FP	PLK1 kinase inh	ERa coact pot	Smad3 inh	ERb coact inh	ERa SRC1 inh
c1ccc(-c2cnc(-c3ccc(-c4ncc(-c5ccccc5)o4)cc3)o2)cc1	x	x	x	8.4	x	x
CN(C)c1ccc(CNC23CC4CC(CC(C4)C2)C3)cc1	-16.3	1.6	x	x	x	x
Cc1cc(-c2ccccc2C(=O)O)on1	17.1	-6.6	111.0	-16.8	3.7	6.2
O=C(O)c1cc(C(=O)C(=O)c2cc(C(=O)O)c(O)c3ccccc23)c2ccccc2c1O	x	x	x	39.0	x	x
O=C(NC1CCCCC1)C(c1ccc2ncccc2c1)N(Cc1ccc(F)cc1)C(=O)c1cccs1 (stereo not given)	15.0	-10.8	x	x	x	x
O=C(CCn1c(=S)[nH]c2cc3c(cc2c1=O)OCO3)N1CCc2ccccc2C1	0.7	-6.8	104.3	6.1	15.3	6.2
COc1ccc(N(CC(=O)NCc2ccco2)S(=O)(=O)c2ccc(OC)c(OC)c2)cc1	x	x	93.6	-10.9	54.2*[fluorescence artefact?]	1.9
CC(C)c1nnc(NC(=O)C2CCN(c3nc4ccccc4s3)CC2)s1	x	x	107.3	4.4	-5.8	66.9*[fluorescence artefact?]
CCOC(=O)c1[nH]c(C)c(C(=O)NCCCOC(C)C)c1C	x	x	129.7	-2.5	-7.2	-0.7
Cc1ccc(O)c(C(=O)c2cnc3c(c2)CN(C)C(=O)N3)c1	6.0	-11.9	x	x	x	x
COCCSc1ccccc1C(=O)Nc1cc(C)on1	11.8	-2.2	62.2	-6.0	95.9*[fluorescence artefact?]	-36.3
COc1ccc2nc(NC(=O)c3cc(C)oc3C)sc2c1	15.3	-6.8	207.7*	4.2	4.1	12.2
CCOC(=O)c1c(C)[nH]c(C)c1C(=O)CSc1nnc(-c2ccc(OC(F)F)cc2)o1	-13.2	-33.7	276.2*	2.4	23.8	45.6
O=C(Nc1nc(-c2ccccc2)cs1)C1CCCN(S(=O)(=O)c2ccccc2)C1 (stereo not given)	1.7	-11.7	109.1	11.4	-1.4	-3.1
CC(C)N(Cc1nc(-c2ccc(Cl)cc2)no1)C(=O)CCCN1C(=O)c2ccccc2C1=O	-6.4	53.8*	90.6	14.5	1.5	-0.5
Cc1csc2nc(CCNS(=O)(=O)c3ccc4c(c3)OCCO4)cn12	-15.3	-21.9	58.4	-0.2	24.4	53.8*
COCC(C)n1c(C)cc(C(=O)COC(=O)c2c(NC(C)=O)sc(C)c2C)c1C (stereo not given)	x	x	542.1*[fluorescence artefact?]	-24.0	30.9	23.1
COc1ccccc1CNC(=O)c1cc2c(=O)n(C)c3ccccc3c2n1C	x	x	127.1	6.9	26.5	26.4
O=c1[nH]c(SCc2cccc([N+](=O)[O-])c2)nc2nc[nH]c12	x	x	x	-0.3	x	x
Nc1nc(NCc2ccccc2)nc(Nc2ccc(F)cc2)c1[N+](=O)[O-]	-5.0	-9.4	x	x	x	x
CN(C)CCNc1nc2c(c(=O)n(C)c(=O)n2C)n1C	x	x	x	3.6	x	x
CC(=O)c1ccc(N(C)C)c2c(N(C)C)cccc12	-4.7	-2.0	91.7	-12.3	-18.5	-26.4
O=C(Nc1nc(-c2ccccc2)cs1)c1ccc(Br)o1	-23.0	-10.7	x	x	x	x
Cc1cc(C)nc(-n2nc(C)cc2NC(=O)CNCc2ccccc2)n1	-8.0	-4.2	90.8	-10.9	90.5*[fluorescence artefact?]	-9.0
NC(=O)CSc1ncnc2c1oc1ccccc12	4.6	12.7	70.3	17.6	11.1	13.8
Clc1cccc(Nc2c3c(nc4ncnn24)CCC3)c1	-10.8	54.2*	116.2	1.0	-2.6	3.8
O=C(Nc1cc(C(F)(F)F)ccc1N1CCCCC1)c1ccc(Br)o1	19.1	-6.5	110.5	4.0	-2.4	-4.5
COc1ccc(-c2nnc(SCC(=O)c3[nH]c(C)c(C(C)=O)c3C)o2)cc1	26.6	-8.6	274.9*	-1.4	31.6	21.9
COC(=O)c1ccc(OC)c(CSc2nnc(-c3ccc(C)cc3)o2)c1	x	x	455.4*[fluorescence artefact?]	-13.6	13.8	36.3
O=C1c2ccccc2C(=O)N1CCCc1nc2ccccc2c(=O)n1CCCn1ccnc1	-0.1	-4.9	515.5*	16.4	0.4	-6.6
